According to PubChem BioAssay (NCI):
About 79,000 compounds went through this panel and 15% of them were active in at least one assay; those are over-represented in the sample as a whole. Active and inactive are the calls of the source. Cut-off read from the data, not from the text of the source: active = growth inhibition above about 70%; inactive = the rest.

Experiments:
[1] = NCI Yeast Anticancer Drug Screen. Data for the rad50 strain (AID 155);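 note: 0% = growth of vehicle-only cultures of the same strain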; conditions: S. cerevisiae rad50 strain growth inhibition, stronger effect = higher value
Outline: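 Relative growth inhibition (compound vs vehicle) was measured in yeast with a defined repair-gene alteration.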

[2] = NCI Yeast Anticancer Drug Screen. Data for the mec2-1 strain (AID 157); conditions: S. cerevisiae mec2-1 strain, stronger effect = higher value
Outline: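 Yeast mec2-1 mutant treated with compound. Readout: growth inhibition vs vehicle controls.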

[3] = NCI Yeast Anticancer Drug Screen. Data for the sgs1 mgt1 strain (AID 161);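 note: 0% = growth of cultures given vehicle only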; conditions: S. cerevisiae sgs1 mgt1 strain, stronger effect = higher value
Outline: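 Genetically altered yeast, compound exposure, growth inhibition relative to vehicle.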

[4] = NCI Yeast Anticancer Drug Screen. Data for the cln2 rad14 strain (AID 165);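 note: 0% = growth equal to vehicle treated cultures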; conditions: S. cerevisiae cln2 rad14 strain, stronger effect = higher value
Outline: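 cln2 rad14 yeast strain; compound exposure; growth inhibition read vs vehicle controls.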

[5] = NCI Yeast Anticancer Drug Screen. Data for the bub3 strain (AID 167); conditions: S. cerevisiae bub3 mutant strain, stronger effect = higher value
Outline: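 Screening used yeast with an engineered genetic alteration affecting cell cycle control. Compound-exposed cultures were compared with vehicle cultures, and reduced growth was taken as inhibition.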

[6] = NCI Yeast Anticancer Drug Screen. Data for the mlh1 rad18 strain (AID 175); conditions: S. cerevisiae mlh1 rad18 strain growth inhibition, stronger effect = higher value
Outline: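 Yeast w/ defined DNA-repair lesions; compound exposure; growth vs vehicle controls → % inhibition.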

[7] = at 5.0 µM (retest, dose inferred, filed as 0.5)
[8] = at 50.0 µM (retest, dose inferred, filed as 5.0)

Measured: growth inhibition

CCCCOC(=O)/C=C\C(=O)NC(N)=O
inactive: [1]; [7] 4% | [1]; [8] 9% | [2]; [7] -1% | [2]; [8] 7% | [3]; [7] 5% | [3]; [8] 18% | [4]; [7] -3% | [4]; [8] 1% | [5]; [7] 0% | [5]; [8] 6% | [6]; [7] -21% | [6]; [8] 18%

O=c1[nH]c2nc3ccccc3c(=O)n2nc1Cc1ccccc1
inactive: [1]; at 50.0 µM unless noted -15.7% | [2]; at 50.0 µM unless noted -19.6% | [3]; at 50.0 µM unless noted -8.6% | [4]; at 50.0 µM unless noted -2.05% | [5]; at 50.0 µM unless noted -13.3%

Clc1ncc(Cl)c(Cl)n1
inactive: [1]; at 50.0 µM unless noted 68.7% | [2]; at 50.0 µM unless noted 18.6% | [3]; at 50.0 µM unless noted -46.8% | [4]; at 50.0 µM unless noted -22.5% | [5]; at 50.0 µM unless noted -50.8%

CCCCCCCCCCNC(=O)CI
inactive: [1]; [7] 20% | [2]; [7] 7% | [3]; [7] 24% | [4]; [7] 10% | [4]; [8] 42% | [5]; [7] 14% | [6]; [7] 8%
active: [1]; [8] 98% | [2]; [8] 99% | [3]; [8] 99% | [5]; [8] 100% | [6]; [8] 98%

COC1=CC(=O)C2CC=CC(CC(=O)O)C2(C)C1=O (configuration not stated)
inactive: [1]; at 50.0 µM unless noted -0.95% | [2]; at 50.0 µM unless noted -2.4% | [3]; at 50.0 µM unless noted -0.35% | [4]; at 50.0 µM unless noted -21.9% | [5]; at 50.0 µM unless noted 7.3%

COc1ccc(Nc2ccc3ccccc3c2)cc1
active: [5]; [8] 72%
inactive: [1]; [7] 6% | [1]; [8] 0% | [2]; [7] -2% | [2]; [8] -1% | [3]; [7] -66% | [3]; [8] 50% | [5]; [7] 3% | [6]; [7] -31% | [6]; [8] -7%

COC1=C2CC(C)CC(OC)C(O)C(C)/C=C(\C)C(OC(N)=O)C(OC)/C=C\C=C(/C)C(=O)NC(=C(/C=N/N3CCCCC3)C1=O)C2=O (configuration not stated)
inactive: [1]; at 50.0 µM unless noted 17.4% | [2]; at 50.0 µM unless noted 10.3% | [3]; at 50.0 µM unless noted -13.9% | [4]; at 50.0 µM unless noted -15.7% | [5]; at 50.0 µM unless noted -12.8%

O=C(O)/C=C\C(=O)Nc1cccc2ccccc12
active: [3]; [8] 88%
inactive: [1]; [7] 4% | [1]; [8] 60% | [2]; [7] -1% | [2]; [8] 30% | [3]; [7] 7% | [4]; [7] -1% | [4]; [8] 8% | [5]; [7] -1% | [5]; [8] 42% | [6]; [7] -35% | [6]; [8] 25%

CCCCC1=C(c2ccccc2)/C(=N/Nc2ccc([N+](=O)[O-])cc2[N+](=O)[O-])c2ccccc21
inactive: [1]; at 50.0 µM unless noted 12.7% | [2]; at 50.0 µM unless noted -1.45% | [3]; at 50.0 µM unless noted 5.65% | [4]; at 50.0 µM unless noted -2.85% | [5]; at 50.0 µM unless noted 1.2%

CC(C)NC(=O)N/C=C(\C#N)C(N)=O
inactive: [1]; [7] 4% | [2]; [7] -1% | [2]; [8] 21% | [3]; [7] 4% | [3]; [8] 63% | [5]; [7] -3% | [5]; [8] 20% | [6]; [7] -39% | [6]; [8] 16%
active: [1]; [8] 70%

N#CC(c1ccccc1)c1cccc2ccccc12 (configuration not stated)
inactive: [1]; [7] 5% | [1]; [8] 68% | [2]; [7] 3% | [2]; [8] 35% | [3]; [7] 1% | [4]; [7] -4% | [4]; [8] -4% | [5]; [7] 7% | [5]; [8] 59% | [6]; [7] -25% | [6]; [8] 56%
active: [3]; [8] 74%

CC(C)C(C)(C)c1ccc(O)cc1
active: [1]; [8] 70% | [3]; [8] 75% | [6]; [8] 74%
inactive: [1]; [7] -34% | [2]; [7] -2% | [2]; [8] 68% | [3]; [7] 3% | [4]; [7] 2% | [4]; [8] 26% | [5]; [7] 2% | [5]; [8] 61% | [6]; [7] 2%

CCCCNC(=O)/C=C/C(=O)NCCCC
inactive: [1]; at 50.0 µM unless noted 11.5% | [2]; at 50.0 µM unless noted 1.95% | [3]; at 50.0 µM unless noted -0.9% | [4]; at 50.0 µM unless noted -36.4% | [5]; at 50.0 µM unless noted -7.35%

c1ccc(Cc2cncc(Cc3ccccc3)c2)cc1
inactive: [1]; at 50.0 µM unless noted -22.5% | [2]; at 50.0 µM unless noted 1.95% | [3]; at 50.0 µM unless noted 6.85% | [4]; at 50.0 µM unless noted -58.6% | [5]; at 50.0 µM unless noted 55.5%

N#CC(C#N)N=Nc1cc(Cl)ccc1Cl
inactive: [1]; [7] 20% | [2]; [7] 13% | [3]; [7] 16% | [4]; [7] 8% | [5]; [7] 15% | [6]; [7] -2%
active: [1]; [8] 93% | [2]; [8] 87% | [3]; [8] 99% | [4]; [8] 87% | [5]; [8] 96% | [6]; [8] 92%

O=C(Cc1ccccc1)c1ccc(O)c(Cl)c1
inactive: [1]; [7] 20% | [2]; [7] 2% | [3]; [7] 18% | [5]; [7] 7% | [6]; [7] -11%
active: [1]; [8] 99% | [2]; [8] 99% | [3]; [8] 99% | [5]; [8] 99% | [6]; [8] 97%
